Compounds with a hit are over-represented: about 2.2% of the library has one in this group of screens.
CSC inhib: blocks cancer stem cells; cancer stem cell-like cells viability, luminescence; inhibition, % at 7.5 µM; actives 1.1% (n = 300,000); AID 2717; in the data active = inhibition above about 75%; tested in HMLE shEcad cells
Calb FLC: C. albicans growth modulation with fluconazole | C. albicans CaCi-2 (fluconazole-resistant clinical isolate) + fluconazole, Alamar Blue growth, 48 h | growth inhibition, % (no concentration beside the values) | actives 0.57% (n = 300,000);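 active = growth inhibition above about 58% in most replicates, limit read from the data, passing the limit was not always enough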;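 also: all wells also contain fluconazole at 8 µg/ml as a sub-toxic cotreatment; 0% = median of DMSO wells and 100% = median of geldanamycin control wells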
PfHsp90 set2: reduces growth (ATP signal) of yeast expressing P. falciparum Hsp90 | inhibition, % at 9.4 µM | S. cerevisiae expressing PfHsp90, BacTiter-Glo ATP, 48 h; yeast lacking PDR1 and PDR3 efflux regulators | actives 0.32% (n = 310,000) | AID 504621;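 active = every replicate shows inhibition above about 80%, whatever the replicate mean, limit read from the data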;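 also: 0% = DMSO neutral controls and 100% = 20 µM radicicol positive controls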
Shn3 inh set2: inhibitors of Schnurri-3 3'UTR reporter in osteoblasts | actives 0.52% (n = 360,000) | Clone20 osteoblast Shn3 3'UTR firefly luciferase, 24 h | inhibition, % at 12.5 µM;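 active = mean inhibition of at least 75% with every replicate also reaching 75%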;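 also: 0% = median of neutral control wells and 100% = pilot-screen positive control compound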
Beta cell apopt: beta cell apoptosis inhibition. AID 435005. protection from apoptosis, % (concentration not given with the values). actives 0.8% (n = 300,000). INS-1E cytokine-induced death, ATP luminescence, 48 h; percent of positive-control rescue, neutral wells zero;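 active = Every replicate reaches about 75%, or at least half do and their mean reaches it too, limit read from the data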;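 also: 0% = cytokine-treated negative control wells and 100% = positive control rescue; higher means more ATP so stronger rescue from cytokine killing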
An asterisk follows results filed as active; ? = inconclusive; / = no result given.

SMILES | CSC inhib | Calb FLC | PfHsp90 set2 | Shn3 inh set2 | Beta cell apopt
COc1ccc(C(=O)N/N=C(\c2ccccc2)c2ccccn2)cc1 | 50 | 17 | 14 | 87* | 113*
COc1cc(Cl)c(S(=O)(=O)N2CCCC2)cc1Cl | 54 | 3 | 21 | 2 | -2
Cn1c(NC(=O)C[n+]2cc(-c3ccc(Cl)c(Cl)c3)n3c2CCC3)cc(=O)n(C)c1=O | -6 | -14 | -10 | 16 | 6
Cc1ccc(-c2csc(N3CCC(NS(=O)(=O)c4ccc5c(c4)OCCO5)CC3)n2)cc1 | -24 | 8 | -61 | 82 | 97*
O=C(/C=C/c1ccc(-c2ccccc2)cc1)NCc1cccnc1 | 14 | 5 | -2 | -12 | 98*
Cc1ccccc1Cn1ccc(=NCc2ccccc2)cc1 | 0 | -21 | / | / | 103*
Cn1nnnc1Sc1ncnc2scc(-c3ccc(Cl)cc3)c12 | 83* | / | -4 | 82 | -9
Cc1ccc2nc(-c3ccc(NS(=O)(=O)c4ccc(F)c(F)c4)cc3)sc2c1 | 103* | 31 | -34 | -33 | 0
CCC/C(=C1/c2ccccc2C(=O)N1c1ccccc1)c1ccc2[nH]ccc2c1 | 135* | / | 22 | 10 | 19
O=[N+]([O-])c1c(C(Cl)Cl)nn(-c2ccc(Cl)cc2)c1N1CCCCC1 | 44 | 81* | -15 | 0 | 13
Cc1ccc(Cl)cc1N1CCN(Cc2nc3c(c(=O)[nH]c(=O)n3C)n2CCc2ccccc2)CC1 | 5 | -14 | -1 | 23 | 29
O=S(=O)(N/N=C1/CC(c2ccccc2)Oc2ccccc21)c1ccc(Br)cc1 (stereo not given) | 89* | 2 | / | 8 | 11
CCCCCCCC/C=C\CCCCCCCC(=O)NCCc1ccc(O)c(O)c1 | 100* | / | 8 | 91* | ?
CCCCC(=O)NC(c1ccccc1OC)c1ccc2cccnc2c1O (stereo not given) | 138* | 96* | 106* | 94* | 96*
Cc1ccc(/C=C/S(=O)(=O)NCCC(=O)NCc2ccc(F)cc2)cc1 | / | / | -5 | -13 | 0
C/C(=N\NC(=O)c1cc(-c2cccc([N+](=O)[O-])c2)n[nH]1)c1ccccc1O | 80* | 10 | 1 | 12 | /
Cc1cc(C(=O)N/N=C/c2cccc(OC(=O)c3cccc(Br)c3)c2)n[nH]1 | -2 | -13 | -12 | -30 | -6
Cc1cc(C(=O)Nc2nc3c(s2)CCCC3)cs1 | 86* | 18 | 18 | -24 | 14
COc1ccc(N/N=C/c2c(C(=O)O)ccc3ccccc23)cc1 | 109* | 2 | -10 | 93* | 116*
CCCS(=O)(=O)NC(=O)C1(C)CCCN(C(=O)c2cc(OC)c(OC)c(OC)c2)C1 (stereo not given) | / | / | / | -8 | /
CC(C)COCc1ccc(O)c2ncccc12 | 10 | 98* | 1 | 72 | 89*
CCc1c(O)nc(SCC(=O)Nc2ccccc2OC)n(-c2ccccc2C)c1=O | -1 | -8 | -17 | -20 | -7
O=C(Nc1sc2c(c1C(=O)c1ccccc1)CCCC2)c1cccnc1 | -3 | 4 | -5 | -4 | -6
COCCNC(=S)N(CCc1c(C)[nH]c2ccc(F)cc12)Cc1cccs1 | 9 | 38 | 8 | 0 | -1
CCC(=O)N(CCC1(c2ccccc2OC)CCOC(C(C)C)C1)Cc1ccco1 (stereo not given) | 6 | -3 | -24 | 14 | 6
CCCNc1nc2c(c(=O)n(C)c(=O)n2C)n1Cc1cccc(C)c1 | -11 | -9 | -21 | 96* | 37
NC(=O)c1ccc(NC(=O)c2ccc(COc3ccccc3Br)cc2)cc1 | / | / | -19 | -5 | /
COC(=O)CSc1nnc([C@H](Cc2ccccc2)NC(=O)OC(C)(C)C)o1 | -11 | -5 | -5 | -23 | -8

Assay outcomes (PubChem)
